{
  "source": "PubChem BioAssay AID720706",
  "about": "(Broad Institute, 2013)",
  "note": "Where “and” joins values, the source holds several entries; their conditions need not be identical. Identical values can stand only once. About 5,500 (1.6%) of roughly 350,000 compounds were called active.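 How the source made its calls: active means significant combined selectivity score with lowered wild-type GFP, culture density cut under 30%, mutant RFP and density less affected; inactive means any of these conditions unmet.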 Shown is part of a subset that was picked to be rich in actives. More than one record can exist for a structure, and the calls need not agree.",
  "data": [
    {"assay": "reduced GFP signal of wild-type E. coli, primary screen, bacterial rRNA inhibitor project, GFP/RFP fluorescence, OD600, single point (AID 720706)", "conditions": "E. coli WT GFP vs humanized-ribosome RFP mutants, 24 h; GFP signal change (wild-type ribosome): stronger effect = lower value, DMSO median 0, no signal -100; OD600 change: measured here: OD600 growth, DMSO median 0, no signal -100; RFP signal change: measured here: RFP humanized mutant strains, DMSO median 0, no signal -100, concentration not given here", "values": [
      {"smiles": "Cn1nc(-c2ccc(Cl)cc2)c2cc(C(=O)NCc3ccco3)sc21", "GFP signal change (wild-type ribosome)": "-29.9% (inactive)", "OD600 change": "-25.9%", "RFP signal change": "-16.6%"},
      {"smiles": "COc1ccc2c3c(n(C)c2c1)[C@@H](CO)N(C(=O)CN1CCOCC1)CC31CCN(Cc2ccncc2)CC1", "GFP signal change (wild-type ribosome)": "1.45% (inactive)", "OD600 change": "2.53%", "RFP signal change": "-1.13%"},
      {"smiles": "COc1cccc(NC(=O)N2[C@@H]3CNC[C@H]2C3c2ccc(-c3ccncc3)cc2)c1", "note": "(stereo not given in full)", "GFP signal change (wild-type ribosome)": "5.32% (inactive) and -0.155% (inactive)", "OD600 change": "9.53% and -0.49%", "RFP signal change": "1.61% and -4.31%"},
      {"smiles": "COCCNc1nc(Nc2ccccc2Cl)c2sc(-c3ccccc3)cc2n1", "GFP signal change (wild-type ribosome)": "-0.73% (inactive)", "OD600 change": "28.1%", "RFP signal change": "-2.05%"},
      {"smiles": "S=C(NCC1CCCO1)N1CCN(c2ccc(Cl)c(Cl)c2)CC1", "note": "(stereo not given)", "GFP signal change (wild-type ribosome)": "-56.8% (inactive)", "OD600 change": "-79.1%", "RFP signal change": "-18.4%"},
      {"smiles": "CC(=O)C12CC(C)=C(C)CC1CC1C3CCC4=CC(=O)CCC4(C)C3CCC12C", "note": "(stereo not given)", "GFP signal change (wild-type ribosome)": "-17.6% (active)", "OD600 change": "7.85%", "RFP signal change": "5.44%"},
      {"smiles": "CC1(C)CC(=O)C=C(c2ccc(Cl)c(C(F)(F)F)c2)C1", "GFP signal change (wild-type ribosome)": "2% (inactive)", "OD600 change": "-0.255%", "RFP signal change": "-10.1%"},
      {"smiles": "COc1cccc(C(NC(C)=O)c2nc(-c3ccccc3OC)cs2)c1", "note": "(stereo not given)", "GFP signal change (wild-type ribosome)": "-17.2% (active)", "OD600 change": "-5.72%", "RFP signal change": "3.69%"},
      {"smiles": "CCC(=O)N[C@H]1CC[C@@H](CC(=O)NCC2CC2)O[C@@H]1CO", "GFP signal change (wild-type ribosome)": "3.28% (inactive)", "OD600 change": "7.08%", "RFP signal change": "3.11%"},
      {"smiles": "O=C(Nc1cccc(Cl)c1)N1C[C@@H]2[C@H](c3ccccc31)[C@H](CO)N2Cc1ccncc1", "GFP signal change (wild-type ribosome)": "-19.3% (active)", "OD600 change": "-14%", "RFP signal change": "2.23%"},
      {"smiles": "CCc1nc2ccccc2c(C(=O)OC2CCCCC2=O)c1C", "note": "(stereo not given)", "GFP signal change (wild-type ribosome)": "-34.4% (active)", "OD600 change": "-20.5%", "RFP signal change": "3.94%"},
      {"smiles": "C/C=C/c1ccc(C2[C@H]3CNC[C@@H]2N3Cc2cccc(OC)c2)cc1", "note": "(stereo not given in full)", "GFP signal change (wild-type ribosome)": "-0.328% (inactive) and 2.3% (inactive)", "OD600 change": "8.38% and 9.5%", "RFP signal change": "6.71% and 2.48%"},
      {"smiles": "O=C(c1cccc(F)c1)N1CCN(c2ccc([N+](=O)[O-])c3cccnc23)CC1", "GFP signal change (wild-type ribosome)": "-17.8% (active)", "OD600 change": "-11%", "RFP signal change": "4.41%"},
      {"smiles": "C/C=C/c1ccc([C@@H]2[C@H](CO)N(CC3CCCC3)C23CN(C(=O)CC2CC2)C3)cc1", "GFP signal change (wild-type ribosome)": "-14.4% (inactive)", "OD600 change": "-40%", "RFP signal change": "32.6%"},
      {"smiles": "CC(=O)c1cccc(NC(=O)C2CCN(C(=O)c3ccccc3Cl)CC2)c1", "GFP signal change (wild-type ribosome)": "0.045% (inactive)", "OD600 change": "1.11%", "RFP signal change": "1.46%"},
      {"smiles": "O=C(Cn1cc(/C=N/NC(=O)c2cccc(C(F)(F)F)c2)c2ccccc21)Nc1ccc(F)cc1", "GFP signal change (wild-type ribosome)": "-1.48% (inactive)", "OD600 change": "-0.221%", "RFP signal change": "-3.15%"},
      {"smiles": "O=S(=O)(NC[C@H]1[C@H](c2ccccc2)[C@H](CO)N1CC1CC1)c1ccccc1", "GFP signal change (wild-type ribosome)": "-3.76% (inactive)", "OD600 change": "-2.41%", "RFP signal change": "-1.76%"},
      {"smiles": "O=C(Nc1ccc(C(F)(F)F)cc1)c1cccc(-n2cnnn2)c1", "GFP signal change (wild-type ribosome)": "-24.6% (active)", "OD600 change": "-17.2%", "RFP signal change": "-9.02%"},
      {"smiles": "O=c1[nH]c(CSc2ccccc2)nc2c1oc1ccccc12", "GFP signal change (wild-type ribosome)": "4.21% (inactive)", "OD600 change": "3%", "RFP signal change": "-8.61%"},
      {"smiles": "CC(=O)Nc1cccc(NC(=O)c2ccc3c(c2)CCN3S(C)(=O)=O)c1", "GFP signal change (wild-type ribosome)": "-1.52% (inactive)", "OD600 change": "7.81%", "RFP signal change": "5.89%"},
      {"smiles": "CC(C)NC(=O)N(C)C[C@@H]1Oc2ccc(NC(=O)CCCCCC(=O)Nc3ccccc3N)cc2C(=O)N([C@@H](C)CO)C[C@H]1C", "GFP signal change (wild-type ribosome)": "1.03% (inactive)", "OD600 change": "-8.13%", "RFP signal change": "-0.166%"},
      {"smiles": "COc1ccc(NC(=O)N2C[C@H](O)COC[C@@H]3O[C@@H](CC(=O)NCc4ccccc4OC)CC[C@H]32)cc1", "GFP signal change (wild-type ribosome)": "-1.91% (inactive)", "OD600 change": "-2.52%", "RFP signal change": "-1.31%"},
      {"smiles": "COc1ccccc1C(=O)NCCC(=O)NCC(c1ccco1)N1CCCCC1", "note": "(stereo not given)", "GFP signal change (wild-type ribosome)": "3.93% (inactive)", "OD600 change": "11.1%", "RFP signal change": "2.81%"},
      {"smiles": "O=C(CCN1CCCCC1)NCC[C@@H]1CC[C@H](NS(=O)(=O)c2cccc(Cl)c2)[C@H](CO)O1", "GFP signal change (wild-type ribosome)": "3.52% (inactive)", "OD600 change": "6.73%", "RFP signal change": "1.99%"},
      {"smiles": "COc1ccc2c3c([nH]c2c1)[C@@H](CO)N(C(=O)CC1CC1)CC31CCN(Cc2cccnc2)CC1", "GFP signal change (wild-type ribosome)": "1.59% (inactive)", "OD600 change": "3.97%", "RFP signal change": "3.46%"},
      {"smiles": "O=C(C[C@@H]1CC[C@@H](NC(=O)C2CCOCC2)[C@H](CO)O1)NCC1CC1", "GFP signal change (wild-type ribosome)": "0.615% (inactive)", "OD600 change": "0.519%", "RFP signal change": "-2.58%"},
      {"smiles": "COc1ccc(-c2ccc3n(c2=O)C[C@@H]2[C@@H](CO)[C@H](C(=O)Nc4ccccc4)[C@H]3N2C)cc1", "GFP signal change (wild-type ribosome)": "-5.3% (inactive)", "OD600 change": "-0.765%", "RFP signal change": "-2.67%"},
      {"smiles": "CO[C@H]1CN(C)C(=O)c2ccc(NC(C)=O)cc2OC[C@@H](C)N(C(=O)CN(C)C)C[C@@H]1C", "GFP signal change (wild-type ribosome)": "-1.24% (inactive)", "OD600 change": "6.54%", "RFP signal change": "-4.25%"},
      {"smiles": "C[C@@H]1CN([C@@H](C)CO)C(=O)CCCn2nncc2CO[C@H]1CN(C)C(=O)Nc1ccc(C(F)(F)F)cc1", "GFP signal change (wild-type ribosome)": "-16.6% (active) and -54% (inactive)", "OD600 change": "-10.2% and -56.3%", "RFP signal change": "5.18% and -10.9%"},
      {"smiles": "O=C(C[C@H]1C=C[C@H](NC(=O)C2CCC2)[C@H](CO)O1)NCCCN1CCOCC1", "GFP signal change (wild-type ribosome)": "1.78% (inactive)", "OD600 change": "4.36%", "RFP signal change": "-0.385%"},
      {"smiles": "COc1ccc(NC(=O)Nc2ccc3c(c2)CC(=O)N([C@H](C)CO)C[C@H](C)[C@H](CN(C)S(=O)(=O)c2ccccc2)O3)cc1", "GFP signal change (wild-type ribosome)": "0.245% (inactive)", "OD600 change": "-2.9%", "RFP signal change": "0.358%"},
      {"smiles": "C[C@@H]1CN([C@H](C)CO)C(=O)c2cc(NC(=O)C3CCCCC3)ccc2O[C@@H]1CN(C)CC1CCCCC1", "GFP signal change (wild-type ribosome)": "0.0895% (inactive)", "OD600 change": "5.96%", "RFP signal change": "0.317%"},
      {"smiles": "COC(=O)c1cc(C)sc1NC(=O)CC1Nc2ccccc2NC1=O", "note": "(stereo not given)", "GFP signal change (wild-type ribosome)": "-18.4% (active)", "OD600 change": "-7.76%", "RFP signal change": "12.5%"},
      {"smiles": "CCC(=O)N1CC(=O)N2[C@H](CO)[C@@H](c3ccc(-c4ccc(C(=O)N(C)C)cc4)cc3)[C@@H]2C1", "GFP signal change (wild-type ribosome)": "-0.311% (inactive)", "OD600 change": "-1.8%", "RFP signal change": "0.455%"},
      {"smiles": "Cc1ccc(S(=O)(=O)N2CC(O)C[C@H]2C(=O)OCC(=O)Nc2ccc(N3CCOCC3)cc2)cc1C", "note": "(stereo not given in full)", "GFP signal change (wild-type ribosome)": "4.3% (inactive)", "OD600 change": "7.03%", "RFP signal change": "2.94%"},
      {"smiles": "CCOc1ccccc1NC(=O)C1CCN(S(=O)(=O)c2c(C)nn(C)c2C)CC1", "GFP signal change (wild-type ribosome)": "3.06% (inactive)", "OD600 change": "-0.4%", "RFP signal change": "-2.77%"},
      {"smiles": "COc1ccc(CN(C)C[C@H]2OCc3cn(nn3)CCCC(=O)N([C@@H](C)CO)C[C@@H]2C)cc1", "GFP signal change (wild-type ribosome)": "-0.663% (inactive)", "OD600 change": "4.94%", "RFP signal change": "-1.83%"},
      {"smiles": "CCOc1cc(/C=C2\\SC(N3CCCCC3)=NC2=O)ccc1O", "GFP signal change (wild-type ribosome)": "-19.3% (inactive)", "OD600 change": "-20.3%", "RFP signal change": "8.23%"},
      {"smiles": "CC(C)NC(=O)N(C)C[C@H]1Oc2ccc(N)cc2C(=O)N(C)C[C@@H]1C", "GFP signal change (wild-type ribosome)": "0.734% (inactive)", "OD600 change": "6.88%", "RFP signal change": "-0.42%"},
      {"smiles": "C[C@@H]1COCc2cnnn2CC[C@H](Cc2ccccc2)C(=O)N1", "GFP signal change (wild-type ribosome)": "1.97% (inactive)", "OD600 change": "6.09%", "RFP signal change": "0.175%"}
    ]}
  ]
}
